Screen size: about 16,000 compounds; about 4,000 (25%) were called active. Roughly 26% stayed inconclusive and do not appear here. Only a sample is shown. Unmarked numbers belong to inactive results. Calls come from the whole dose curve; as a rule, active = well fitted curve in the direction sought with a large enough effect; inconclusive = small, poorly fitted or top-dose-only effect, or effect the other way; inactive = no such curve, though single readings can be large or run the other way. Numbered stars: 1 amine (or outer) side, 2 acyl side, 3 side chain; on linkers, the order of the positions; unused ones are H or OH. Bridge positions count the residues as written; N and C are the ends. Square brackets hold non-standard residues; d marks the D form. Peptide text beside a SMILES is read from it. I, II: the chains in the order shown. Actinocin(9to1) = Cc1c2oc3c(C)ccc(C(=O)[*:1])c3nc-2c(C(=O)[*:2])c(N)c1=O; aThr = C[C@H](O)[C@H](N)C(=O)O; NMeV = CN[C@H](C(=O)O)C(C)C; Sar = CNCC(=O)O
What follows are compounds tested against Cytochrome P450 2C9 (Homo sapiens) (UniProt P11712) (assay: Cytochrome panel assay with activity outcomes). Conditions: recombinant CYP, pro-luciferin dealkylation, luminescence, p450-cyp2c9; series mostly up to 57.1 µM; activity, negative = inhibition: at the top concentration.
% is set by controls: 0 for no effect and ±100 for the full control effect.

Cytochrome P450 2C9 (Homo sapiens), sequence (P11712 whole entry, looked up): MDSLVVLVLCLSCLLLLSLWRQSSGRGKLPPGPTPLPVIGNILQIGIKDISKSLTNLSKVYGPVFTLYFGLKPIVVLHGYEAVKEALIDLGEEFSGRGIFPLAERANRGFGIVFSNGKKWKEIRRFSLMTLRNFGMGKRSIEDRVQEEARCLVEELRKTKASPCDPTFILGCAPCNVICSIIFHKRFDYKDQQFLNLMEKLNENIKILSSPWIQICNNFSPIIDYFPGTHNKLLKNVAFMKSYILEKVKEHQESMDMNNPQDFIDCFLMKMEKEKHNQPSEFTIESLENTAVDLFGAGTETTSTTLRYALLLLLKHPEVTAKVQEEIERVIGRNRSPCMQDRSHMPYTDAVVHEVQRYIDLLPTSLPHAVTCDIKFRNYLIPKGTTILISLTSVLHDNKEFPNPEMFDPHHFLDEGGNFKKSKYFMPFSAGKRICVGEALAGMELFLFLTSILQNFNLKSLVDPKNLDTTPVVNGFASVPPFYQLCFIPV

Row | SMILES | activity, negative = inhibition | AC50
1 | C#CCCCO/N=C1/C[C@@H](O)[C@@H](O)[C@@H]2[C@@H]3C(=O)N(C[C@@H]4CCCO4)C(=O)[C@H]3CC[C@@H]12 | 16.1% [at 11.4 µM] | –
2 | Cc1c(NC(=O)CN2C(=O)C3C4C=CC(C4)C3C2=O)c(=O)n(-c2ccccc2)n1C (stereo not given) | -21.2% | –
3 | Cc1cn2c(-c3ccncc3)nnc2s1 | -23.3% | –
4 | CC1=CC(=O)C=CC1(C)C(Cl)(Cl)Cl (stereo not given) | -19.5% | –
5 | C[C@H](O)C(=O)C1=Nc2c(nc(N)[nH]c2=O)NC1 | 15.9% | –
6 | COCCNC(=O)c1onc(CSc2ccc(Cl)cc2)c1C(=O)O | – | 5.01 µM (active)
7 | CCN1CCc2nc(N)oc2CC1 | -6.87% | –
8 | Cc1nn(C(C)C(=O)N2CCc3ccccc32)c(C)c1[N+](=O)[O-] (stereo not given) | – | 11.2 µM (active)
9 | CCn1c(N)nc2ccccc21 | – | inactive
10 | O=C(Nc1ccccc1)N1CCSc2cc(Cl)ccc21 | – | 2.24 µM (active)
11 | c1ccc(Nc2nc(-c3ccc4c(c3)OCO4)nc3ccccc23)cc1 | -5.32% [at 2.29 µM] | –
12 | Cc1ccc(S(=O)(=O)/C(C#N)=C/c2c(N3CC(C)OC(C)C3)nc3ccccn3c2=O)cc1 (stereo not given) | – | 11.2 µM (active)
13 | CC[C@H](C)C(=O)O[C@H]1CCC=C2C=C[C@H](C)[C@H](CC[C@@H]3C[C@H](O)CC(=O)O3)[C@H]21 | -8.33% | –
14 | CC1CCN(CC[C@@H]2CCCN2S(=O)(=O)c2cccc(O)c2)CC1 | -6.49% | –
15 | COc1ccc(/C(O)=C2/C(=O)C(=O)N(CCN3CCOCC3)C2c2ccc(C)cc2)cc1 (stereo not given) | 11.8% | –
16 | Cc1cc(SCC(=O)c2ccc(Br)cc2)cc(C)[o+]1 | – | 2.51 µM (active)
17 | C/C(CCN1CCc2nc(-c3ccccc3)c(-c3ccccc3)cc2C1)=N\OC[C@@H](C)[C@H](OCc1ccccc1)C(C)C | -9.58% [at 11.4 µM] | –
18 | O=C1C(=O)c2ccccc2C(O)=C1C1CCC(c2ccc(Cl)cc2)CC1 (stereo not given) | – | 2 µM (active)
19 | c1ccc(CSCCc2ccncc2)cc1 | – | 0.316 µM (active)
20 | COCCn1c(=O)cnc2cnc(Nc3ccccc3)nc21 | -24.6% | –

Row | SMILES | activity, negative = inhibition | AC50
21 | O=C(CSc1nnc(CNc2ccc(F)cc2)o1)N1c2ccccc2Sc2ccccc21 | – | 4.47 µM (active)
22 | COc1ccc(CCN2C(=O)C(Oc3ccccc3C)C2c2ccc3c(c2)OCO3)cc1OC (stereo not given) | – | 7.94 µM (active)
23 | CNc1ncnc2c1ncn2[C@@H]1O[C@H](CO)[C@@H](O)[C@@H]1O | -2.78% [at 25.6 µM] | –
24 | CN1CCN(c2ncncc2-c2ccc(C(=O)N(C)C)cc2)CC1 | 16.3% [at 2.29 µM] | –
25 | COc1ccc(Oc2ncc3ncc(=O)n(Cc4cccs4)c3n2)cc1 | – | 15.8 µM (active)
26 | O=C(Nc1ccc(F)cc1)c1cc(S(=O)(=O)N2CCCCC2)cs1 | – | 12.6 µM (active)
27 | COc1ccc(C(=O)Oc2cc(/C=N/NS(=O)(=O)c3ccc(C)cc3)ccc2OC)cc1 | – | 2.24 µM (active)
28 | CC(C)C(O)(C#CCN1CCCC1)c1ccccc1 (stereo not given) | -10.7% | –
29 | C[C@H]1COC(=O)[C@H](Cc2ccccc2)NC(=O)[C@@H](C)COC(=O)[C@H](Cc2ccccc2)NC1=O | -8.11% [at 11.4 µM] | –
30 | CSc1nc(N)c2ncn([C@H]3O[C@H](COP(=O)(O)OP(=O)(O)O)[C@@H](O)[C@@H]3O)c2n1 | -4.22% | –
31 | N[C@H](C(=O)O)C1[C@H](C(=O)O)[C@H]1C(=O)O (stereo not given in full) | -16.8% | –
32 | Cc1ccc(C(=O)C2=C(O)C(=O)N(CCCn3ccnc3)C2c2ccc(OC(C)C)cc2)o1 (stereo not given) | – | 11.2 µM (active)
33 | O=c1c(-c2cccc(Cl)c2)nc2cncnc2n1-c1ccccc1 | – | 10 µM (active)
34 | Cc1ccc(C(=O)Nc2c(C#N)c(C)c(C)n2Cc2ccccc2)cc1 | – | 3.55 µM (active)
35 | COCCN(C(=O)Nc1ccc(OC)cc1OC)C1CCN(C(C)=O)CC1 | -16.3% | –
36 | C/C(CCN1CCCc2nc(C)c(C)cc21)=N\OC[C@@H](O)[C@@H]1O[C@@H]2OC(C)(C)O[C@@H]2[C@H]1O | 2.31% [at 11.4 µM] | –
37 | CC(C)(C)c1ccc(C(=O)NCc2ccc(Cl)cc2)cc1 | 9% | –
38 | Clc1ccc(Cl)c(SCCCN2CCNCC2)c1 | -3.39% [at 11.4 µM] | –
39 | Cc1cnc(CNc2ncncc2-c2ccccc2C)cn1 | 3.37% [at 2.29 µM] | –
40 | Cc1noc(C)c1-c1ccc2ncnc(N3CCC(C(=O)O)CC3)c2c1 | 14.5% [at 2.29 µM] | –

Row | SMILES | activity, negative = inhibition | AC50
41 | CCN(CC)C(=O)C1CC(=O)N(c2ccc(OC)cc2)C1c1ccc(OC)cc1 (stereo not given) | -35.3% | –
42 | CN(C)c1cc2c(Nc3ccc4c(cnn4Cc4ccccc4)c3)ncnc2cn1 | – | 12.6 µM (active)
43 | CCN(C(=O)Cn1c(=O)oc2ccccc21)c1cccc(C(F)(F)F)c1 | 11.8% | –
44 | CO/N=C1/c2cc(OC)ccc2O[C@@H](c2cccc(OC)c2)[C@H]1O | -0.557% [at 11.4 µM] | –
45 | CCCc1nnc(SCC(=O)N2CCCC(C)C2)n1CC1CCCO1 (stereo not given) | 23.5% | –
46 | CCCCNC(=O)NC1C(NC(=O)NCCCC)N(C)C(=O)N1C (stereo not given) | -17% | –
47 | CC(C)(C)c1ccccc1OCCN1CCCC1 | 8.57% | –
48 | Cc1ccc(S(=O)(=O)Nc2cc(=O)[nH]c3c2CCC3)cc1 | 8.32% [at 11.4 µM] | –
49 | Cc1ccc2nc(SCC(=O)Nc3nnc(SCC(N)=O)s3)[nH]c2c1 | – | 11.2 µM (active)
50 | CC(C)(C)C(=O)[C@H]1[C@H](c2ccccc2)[C@@]2(N=C(c3ccccc3)OC2=O)C2c3ccccc3C=NN21 (stereo not given in full) | – | 15.8 µM (active)
51 | CCC(C(=O)NC(C)(C)C)N(C(=O)Cn1nnc(-c2cccs2)n1)c1cnc2ccccc2c1 (stereo not given) | – | 2.82 µM (active)
52 | O=C1CC[C@H](NC(=O)c2ccccc2)C(=O)N1 | 5.14% [at 11.4 µM] | –
53 | CC(C)(CNC(=O)c1ccc([N+](=O)[O-])c(Cl)c1)CNC(=O)c1ccc([N+](=O)[O-])c(Cl)c1 | – | 0.891 µM (active)
54 | COc1ccc(CC(=O)NCc2ccccn2)cc1OC | -10% | –
55 | COC(=O)[C@H](N)Cc1ccc(Cl)cc1 | – | inactive
56 | COc1cccc(Cn2c(=O)c(-c3cccc(C#N)c3)nc3cnc(Nc4ccccc4)nc32)c1 | -19.8% | –
57 | Nc1ccc(C(=O)NCC(=O)O)cc1 | 9.9% [at 25.6 µM] | –
58 | CCN1CCc2nc(NC(=O)CC(c3ccccc3)c3ccccc3)sc2C1 | – | 14.1 µM (active)
59 | Cc1c2oc3c(C)ccc(C(=O)N[C@@H]4C(=O)N[C@@H](C(C)C)C(=O)N5CCC[C@@H]5C(=O)N(C)CC(=O)N(C)[C@@H](C(C)C)C(=O)O[C@H]4C)c3nc-2c(C(=O)N[C@@H]2C(=O)N[C@@H](C(C)C)C(=O)N3CCC[C@@H]3C(=O)N(C)CC(=O)N(C)[C@@H](C(C)C)C(=O)O[C@H]2C)c(N)c1=O (I: [aThr]V[dP][Sar][NMeV] / II: [aThr]V[dP][Sar][NMeV]; ester I:1-I:C, II:1-II:C; linker I:N-II:N via Actinocin(9to1)) | 11.9% | –
60 | COc1ccc(-c2nc3cnc(N4CCN(C)CC4)nc3n(Cc3cccs3)c2=O)cc1 | 10.4% | –

— PubChem BioAssay AID1851 (National Center for Advancing Translational Sciences (NCATS), 2009)
